Laboratory results published in PubChem BioAssay AID743263 (The Scripps Research Institute Molecular Screening Center, 2014).
Hit rate of the full screen: of about 1,100 compounds, about 250 (23%) were called active. Only a sample is shown. A number with no mark means an inactive call. No stated cut-off is given here; in the data, active means inhibition above about 25%; inactive means the rest.

Molecular target: Tyrosyl-DNA phosphodiesterase 2 (Homo sapiens) (UniProt O95551)
Experiment: blockers of TDP2 phosphodiesterase activity – biochemical, epi absorbance, recombinant enzyme, confirmation (AID 743263);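 further: 0% = vehicle with enzyme and 100% = no enzyme buffer only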
Settings: recombinant human TDP2, absorbance read-out; at 12.8 µM; stronger effect = higher value

Chain of Tyrosyl-DNA phosphodiesterase 2 (Homo sapiens) (O95551 whole entry, looked up): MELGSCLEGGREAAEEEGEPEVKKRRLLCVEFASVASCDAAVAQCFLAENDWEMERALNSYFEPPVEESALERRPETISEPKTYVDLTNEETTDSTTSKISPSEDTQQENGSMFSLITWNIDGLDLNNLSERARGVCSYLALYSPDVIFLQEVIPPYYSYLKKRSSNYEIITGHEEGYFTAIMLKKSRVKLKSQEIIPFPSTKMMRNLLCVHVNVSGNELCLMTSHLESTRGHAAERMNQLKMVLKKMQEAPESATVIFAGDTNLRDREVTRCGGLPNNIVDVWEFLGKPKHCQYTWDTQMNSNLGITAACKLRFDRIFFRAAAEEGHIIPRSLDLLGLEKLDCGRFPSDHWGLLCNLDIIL

How did the inhibition turn out when Oc1ccc(N=Cc2c(O)ccc3ccccc23)cc1 was run?
The inhibition was 52.7% (active).

With COc1ccc2c(c1)c(=Cc1ccc(N(C)C)cc1)c1cc(-c3ccccc3)[n+](C)n12 as the molecule, how does the inhibition read?
The inhibition was 9.49%.

Cc1ccccc1Cn1c2ccccc2c2cnn(CC(=O)NCc3ccco3)c(=O)c21 was tested. Which inhibition did it give?
The inhibition was -10.2%.

Cc1nn(-c2ccccc2)c2c1C(c1ccc(F)cc1)C(C#N)=C(N)O2 (stereo not drawn) was tested. Which inhibition did it give?
Its inhibition is -4.61%.

How did the inhibition turn out when Cc1[nH][nH]c(=O)c1C(c1ccc(-c2ccc(Cl)cc2)o1)c1c(C)[nH][nH]c1=O was run?
The inhibition was 20.6%.

With CN(C)c1ccc(N/C=C/C(=O)C(F)(F)F)cc1 as the molecule, how does the inhibition read?
Its inhibition is -9.4%.

CCN(CC)CCCC(C)n1c2nc(=O)[nH]c(=O)c-2nc2cc(Cl)ccc21 (stereo not drawn) was tested. Which inhibition did it give?
The inhibition was 52.2% (active).

Which inhibition does the source give for COc1ccccc1C1C(C#N)=C(N)Oc2c1c(-c1ccccc1)nn2-c1ccccc1 (stereo not drawn) here?
The inhibition was -0.56%.

Cc1ccc(S(=O)(=O)N2CCC(C(=O)NCCC3=CCCCC3)CC2)cc1C was tested. Which inhibition did it give?
Its inhibition is -3.83%.

Which inhibition does the source give for O=C(NC1=CC(=O)c2ccccc2C1=O)c1ccccc1 here?
The inhibition was 60.1% (active).

How did the inhibition turn out when COc1cc(NC(=O)COC(=O)c2ccc([N+](=O)[O-])s2)cc(OC)c1OC was run?
The inhibition was 35.1% (active).

How did the inhibition turn out when CCOC(=O)c1ccc(Nc2cc3ccccc3c(=O)[nH]2)cc1 was run?
The inhibition was 32.7% (active).

Which inhibition does the source give for Cc1cc(C)c(OCCN2CC(C)OC(C)C2)c(Br)c1 (stereo not drawn) here?
The inhibition was -5.14%.

Which inhibition does the source give for O=C(NCc1ccccc1Cl)C(=O)NCC1CCCN1S(=O)(=O)c1cccs1 (stereo not drawn) here?
The inhibition was -5.35%.

Which inhibition does the source give for CC1CCCC(NC(=O)c2cc(-c3ccncc3)nc3ccccc23)C1C (stereo not drawn) here?
Its inhibition is -1.39%.

COCCn1nnnc1C(c1cc2ccc(OC)cc2[nH]c1=O)N1CCc2ccccc2C1 (stereo not drawn) was tested. Which inhibition did it give?
The inhibition was -0.83%.

How did the inhibition turn out when Oc1c(C=Nc2cccc3nsnc23)ccc2ccccc12 was run?
The inhibition was 41.4% (active).

For COc1cc(OC)cc(C(=O)OCC(=O)Nc2sccc2C(N)=O)c1, which inhibition is on record?
The inhibition was -2.14%.

With O=C(NC1CCCCC1)N1CCc2[nH]c3ccccc3c2C1 as the molecule, how does the inhibition read?
The inhibition was 7.01%.

COC1=C(N2CCOCC2)C(=O)c2ccccc2C1=O was tested. Which inhibition did it give?
The inhibition was 30.9% (active).

Which inhibition does the source give for Cc1ccc(OCCCCc2c(C)n[nH]c2C)cc1 here?
The inhibition was 2.05%.

COCCNC(=O)c1ccc(S(=O)(=O)c2ccc(Cl)cc2)c(NC(C)=O)c1 was tested. Which inhibition did it give?
The inhibition was 9.19%.

NC1=CC(=O)C(=O)c2cccnc21 was tested. Which inhibition did it give?
Its inhibition is 65.8% (active).

With O=C1Nc2ccc([N+](=O)[O-])cc2C1=Nc1cccc(CO)c1 as the molecule, how does the inhibition read?
Its inhibition is 28.1% (active).

With Cc1ccc(Cl)cc1NC(=O)CN1CCN(S(=O)(=O)N2CCOCC2)CC1 as the molecule, how does the inhibition read?
Its inhibition is -8.33%.

For O=S(=O)(Nc1ccc(O)c2ccccc12)c1ccc(OC(F)(F)F)cc1, which inhibition is on record?
Its inhibition is 15.5%.

For CCN1C(=O)c2cccc3c(N)ccc1c23, which inhibition is on record?
Its inhibition is 8.24%.

CN1c2ccc(C=O)c3c(C=O)ccc(c23)N(C)C1(C)C was tested. Which inhibition did it give?
Its inhibition is 21%.

With COc1ccc2c(c1)C(C)=CC(C)(C)N2C(=O)Nc1ccccc1 as the molecule, how does the inhibition read?
Its inhibition is 7.25%.

Which inhibition does the source give for CCOc1ccc(C(c2c(C)[nH][nH]c2=O)c2c(C)[nH][nH]c2=O)cc1OCC here?
The inhibition was 10.8%.

CCCCCCCCc1c(O)nc(-n2[nH]c(C)c(CCO)c2=O)[nH]c1=O was tested. Which inhibition did it give?
Its inhibition is 27.3% (active).

How did the inhibition turn out when O=Cc1cn(-c2ccccc2)nc1-c1ccccn1 was run?
Its inhibition is 2.54%.

With Cn1nc(N)c2ncc(C(Cl)(Cl)Cl)nc21 as the molecule, how does the inhibition read?
Its inhibition is 2.05%.

For CCOC(=O)N1CCC(c2cc(=O)n(-c3ccccc3)[nH]2)CC1, which inhibition is on record?
Its inhibition is 0.79%.

Which inhibition does the source give for CC(C)Cn1c(N)c(C(=O)NCc2cccs2)c2nc3ccccc3nc21 here?
Its inhibition is 10.2%.

O=c1oc2ccccc2c(CNc2ccccc2)c1[N+](=O)[O-] was tested. Which inhibition did it give?
The inhibition was 11.7%.

How did the inhibition turn out when Nn1cnnc1N/N=C/c1cc([N+](=O)[O-])c(Cl)cc1Cl was run?
The inhibition was -5.21%.

COc1ccc(-c2csc(Nc3ccc(O)cc3)n2)cc1 was tested. Which inhibition did it give?
Its inhibition is 3.53%.

For COc1ccc(S(=O)(=O)/N=C2\C=C(NS(=O)(=O)c3ccccc3)C(=O)c3ccccc32)cc1, which inhibition is on record?
The inhibition was 16.7%.

For Oc1ccc(N=Cc2sc3ccccc3c2Cl)cc1, which inhibition is on record?
Its inhibition is 71.6% (active).

Clc1ccc(C2=CSC3=Nc4cccc5cccc(c45)N23)cc1 was tested. Which inhibition did it give?
The inhibition was 55% (active).

Which inhibition does the source give for O=C(OCC(=O)N1CCN(c2ccccc2)CC1)c1ccc([N+](=O)[O-])s1 here?
The inhibition was 10.4%.

How did the inhibition turn out when COc1ccccc1CN1CCN(C(c2ccccc2)c2ccccc2)CC1 was run?
Its inhibition is 3.64%.

With O=C(COC(=O)Cc1c[nH]c2ccccc12)NCCc1ccccc1 as the molecule, how does the inhibition read?
Its inhibition is 4.15%.

How did the inhibition turn out when CC1=NN(c2ccc(Cl)c(C(=O)O)c2)C(=O)/C1=C/c1ccc(-c2ccccc2[N+](=O)[O-])o1 was run?
The inhibition was -34.7%.

For CC(=O)c1ccc(S(=O)(=O)N2CCC3(CC2)OCCO3)cc1, which inhibition is on record?
The inhibition was -6.04%.

With CCCCNC(=O)CCn1nc(-c2ccc(Cl)cc2)ccc1=O as the molecule, how does the inhibition read?
The inhibition was -5.6%.

With C=CCn1c(N)c(C(=O)OCC(C)C)c2nc3ccccc3nc21 as the molecule, how does the inhibition read?
Its inhibition is 9.13%.

Which inhibition does the source give for CCN(CC)CCN1C(=O)C2C(C(=O)Nc3ccc(Br)cc3)C3C=CC2(O3)C1C(=O)NC1CCCCC1 (stereo not drawn) here?
The inhibition was -2.2%.

How did the inhibition turn out when CCc1ccccc1NC(=S)Nc1cc(OC)c(NC(=O)C(C)C)cc1OC was run?
The inhibition was 2.01%.

For CC(=O)N(C1=C(Cl)C(=O)c2ccccc2C1=O)c1ccc(C(=O)O)cc1, which inhibition is on record?
Its inhibition is 59.3% (active).

For CCOC(=O)c1ccc(NC2Nc3cc(C)nn3S2)cc1 (stereo not drawn), which inhibition is on record?
The inhibition was 7.05%.

With CCSc1nnc(SCC(=O)NNC(=O)c2ccccc2F)s1 as the molecule, how does the inhibition read?
The inhibition was -14.1%.

For Nc1nc(O)c(CC(=O)O)s1, which inhibition is on record?
The inhibition was 4.54%.

With Cc1ccc(C(=O)Nc2c(-c3ccccc3)[nH][nH]c2=O)cc1 as the molecule, how does the inhibition read?
Its inhibition is 12.1%.

Which inhibition does the source give for CCOC(=O)c1c(C)[nH]c2c1-c1ccccc1C(=O)C2=O here?
Its inhibition is 84.2% (active).

Nc1ccc2nn(-c3ccc(Cl)cc3)nc2c1 was tested. Which inhibition did it give?
Its inhibition is 1.36%.

Which inhibition does the source give for COCCN1C=C2C(=O)C(C)(OC(=O)C3CCCC3)C(=O)C=C2C=C1c1ccsc1 (stereo not drawn) here?
The inhibition was 12.3%.
